A selection: hits, their analogues and other compounds. The true share with any hit is near 9%.
PLK1 PBD inh: PLK1 (human) polo-box domain binding inhibition; P53350; Plk1 PBD binding of FITC phosphopeptide, fluorescence polarization; Potency, µM, inactives show max response, negative = inhibition, usual class: inhibitors; hit rate 2.8% among 360,000; AID 720504; further: series mostly up to about 57 µM; on the % scale 0 is the no-effect control and ±100 the full control effect; nearly all actives have a fitted effect of over 65% in size
ALOX12 inh: blocks human arachidonate 12S-lipoxygenase; purified 12hLO, xylenol orange hydroperoxide absorbance; Potency, µM (highest dose often 108 µM), inactives show top-dose activity change, negative = inhibition, most hits filed as inhibitors; hit rate 1.1% among 580,000; P18054; AID 1671190; further: on the % scale 0 is the no-effect control and ±100 the full control effect
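Purified human 12hLO at 150 nM in 25 mM Hepes, 0.01% Triton X-100, pH 7.0, preincubated 15 min at room temperature with compound. Reaction started with 40 uM arachidonic acid, 30 min at room temperature. Hydroperoxide measured by Fe-xylenol orange, 573/405 nm absorbance ratio.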
JMJD2A Tudor: blocks the human JMJD2A Tudor domain; hit rate 4.4% among 390,000; AlphaScreen JMJD2A-Tudor / H3K4me3 peptide binding; Potency, µM (top dose mostly 114 µM), for inactives: at the top dose activity change, negative = inhibition, most hits filed as inhibitors; AID 504339; further: on the % scale 0 is the no-effect control and ±100 the full control effect; nearly all actives have a fitted effect of over 50% in size
G9a block: blocks human histone lysine methyltransferase G9a; Q96KQ7; G9a H3K9 monomethylation, AlphaScreen, 2 h; Potency, µM (doses to about 102 µM), without a hit: top-dose activity, negative = inhibition, actives largely listed as inhibitors; hit rate 8.8% among 350,000; further: on the % scale 0 is the no-effect control and ±100 the full control effect; nearly all actives have a fitted effect of over 75% in size
Target sequence (Q96KQ7 913-1193 limits assumed): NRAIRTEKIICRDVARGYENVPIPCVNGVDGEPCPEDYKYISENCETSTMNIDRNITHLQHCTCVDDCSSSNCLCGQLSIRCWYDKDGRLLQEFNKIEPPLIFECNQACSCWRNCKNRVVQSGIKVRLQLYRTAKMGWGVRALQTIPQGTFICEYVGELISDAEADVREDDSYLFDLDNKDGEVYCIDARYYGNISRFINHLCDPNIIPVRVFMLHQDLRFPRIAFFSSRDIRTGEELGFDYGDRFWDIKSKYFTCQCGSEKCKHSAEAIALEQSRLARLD
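Step 1: enzyme (final 20 nM) with compound, 15 min RT. Step 2: substrate peptide 500 nM and SAM 20 uM, 2 h RT. Step 3: anti-H3K9me1 antibody and AlphaScreen beads, 10 min, then plate read.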
HP1b chromo inh: HP1-beta chromodomain-methylated histone interaction inhibition; Potency, µM (doses to about 114 µM), for the others: at the top dose activity change, negative = inhibition, most hits filed as inhibitors; P83916; hit rate 0.56% among 390,000; AlphaScreen HP1-beta / biotin-H3K9me3 peptide binding; further: nearly all actives have a fitted effect of over 70% in size
Target sequence (P83916 whole entry, looked up): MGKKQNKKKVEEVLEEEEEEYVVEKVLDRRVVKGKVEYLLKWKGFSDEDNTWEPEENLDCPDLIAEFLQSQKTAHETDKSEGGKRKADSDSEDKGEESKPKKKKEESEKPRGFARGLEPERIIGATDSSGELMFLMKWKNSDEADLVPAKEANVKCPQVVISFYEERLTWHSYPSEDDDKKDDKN
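Compound inhibition of the preformed complex between 50 nM HP1-beta and 50 nM biotinylated H3K9me3 peptide was read by AlphaScreen. Buffer was PBS pH 7.4 with 0.01% Tween-20. Incubations ran 30 min at room temperature, with 10 ug/mL donor/acceptor beads.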
BAZ2B inh: BAZ2B (human) inhibition | AID 504333 | Potency, µM (highest dose often 114 µM), without a hit: at the top dose activity change, negative = inhibition, most hits filed as inhibitors | AlphaScreen BAZ2B-H3K14Ac peptide displacement | Q9UIF8 | hit rate 4.4% among 360,000; further: on the % scale 0 is the no-effect control and ±100 the full control effect; nearly all actives have a fitted effect of over 60% in size
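In this displacement format the biotinylated H3(5-23) peptide acetylated at Lys14 serves as ligand at 50 nM, with BAZ2B at 50 nM in PBS pH 7.4 containing 0.01% Tween-20. Donor and acceptor beads are 10 ug/mL final.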
TbPYK confirm: confirmation of Trypanosoma brucei pyruvate kinase inhibitors; hit rate 67% among 890; recombinant TbPYK, Kinase-Glo ATP luminescence; Potency, µM (highest dose often 76.9 µM), inactives show at the highest dose activity change, negative = inhibition, most hits filed as inhibitors; shares compounds with PLK1 PBD inh; AID 720569; further: on the % scale 0 is the no-effect control and ±100 the full control effect; nearly all actives have a fitted effect of over 70% in size
TbPYK orthogonal: orthogonal confirmation of Trypanosoma brucei pyruvate kinase inhibitors. shares compounds with PLK1 PBD inh. recombinant TbPYK, ADP-Glo luminescence, 60 min. Potency, µM (highest dose often 76.9 µM), inactives show top-dose activity change, negative = inhibition, hits mostly inhibitors. hit rate 62% among 890. AID 720584; further: on the % scale 0 is the no-effect control and ±100 the full control effect; nearly all actives have a fitted effect of over 75% in size
An asterisk follows results filed as active; i = inactive; ? = inconclusive; . = no result given; [ ] = dose if it differs, or a comment. The call rests on the fitted dose curve; in most records, active means well fitted curve in the direction sought with a large enough effect; inconclusive means small, poorly fitted or top-dose-only effect, or another doubt; inactive means no such curve, though single readings can be large; an effect the other way counts as inactive or inconclusive. Potency means the concentration at half of the fitted maximal effect.

SMILES | PLK1 PBD inh | ALOX12 inh | JMJD2A Tudor | G9a block | HP1b chromo inh | BAZ2B inh | TbPYK confirm | TbPYK orthogonal
C=CCNC(=O)c1cc2c(=O)n3ccccc3nc2s1 | -12.8% | 0.0% | -10.3% | -3.7% | 41.6% | 4.8% | . | .
Cc1ccc(/C=C2/NC(=O)N(Cc3ccccc3F)C2=O)o1 | -3.1% | ? | ? | 31.6µM* | -6.8% | 3.1% | ? | 35.5µM*
CCCCCCC(=O)N(O)C1CC(=O)N(c2ccc(F)cc2)C1=O (stereo not drawn) | 26.7µM* | ? | 50.1µM* | . | 35.5µM* | -8.1% | ? | ?
CNC(=O)c1cccc(NC(=O)c2cnc3ccccc3n2)c1 | . | -41.2% | . | . | . | . | . | .
Cn1c(N=Nc2ccc(N3CCOCC3)cc2)[n+](C)c2ccccc21 | -6.9% | 62.2% | ? | 17.8µM* | ? | 12.6µM* | 15.8µM* | 12.8%
COC(=O)c1ccc(COc2ccc3c(C)c(C)c(=O)oc3c2)o1 | -10.6% | -0.6% | -22.6% | -13.1% | 2.5% | ? | . | .
COc1ccc(/C=C/c2nc3cc(C)ccc3s2)c(OC)c1 | . | -4.6% | . | . | . | . | . | .
O=C(Nc1cc(S(=O)(=O)N2CCOCC2)ccc1N1CCOCC1)c1ccc(S(=O)(=O)N2CCCCC2)cc1 | 0.3% | 1.2% | -18.6% | 15.8% | 28.2% | 4.0% | . | .
Cc1occc1-c1nnc(SCc2nnc(-c3ccc(Cl)cc3)o2)n1C | 2.99µM* | 0.0% | -35.1%[11.4 µM] | 79.4µM* | ? | -20.7% | -7.5% | -6.2%
Cc1cccc(-n2nc(C)c(C(=O)NCCN3CCCCC3C)c2-n2cccc2)c1 (stereo not drawn) | . | -17.1% | . | . | . | . | . | .
O=C(CC1C(=O)NCCN1C/C=C/c1ccccc1)NCCCC1CCCC1 (stereo not drawn) | -12.0% | -2.8% | -27.0% | -29.0% | 19.2% | -21.3% | . | .
CC(=O)N1CC[n+]2c(-c3ccc(Cl)cc3)csc21 | 5.97µM* | ? | 39.8µM* | 14.1µM* | 16.0% | -33.0% | 15.8µM* | 7.08µM*
Cc1ccc(SC/C(O)=C(\C#N)c2nc3ccccc3n2C)cc1 | 7.6% | 6.0% | -20.3% | 1.9%[12.7 µM] | 32.7% | -30.9% | . | .
Cc1ccc2c(c1)sc[n+]2Cc1ccccc1 | 2.99µM* | ? | 28.2µM* | ? | 20.6% | 70.8µM* | -20.1% | ?
O=C1C=CC(=O)N1c1ccc(OC(F)F)cc1 | 3.36µM* | -3.5% | 15.8µM* | 1.41µM* | 20µM* | ? | -13.3% | -8.2%
Cc1ccccc1NC(=O)CN1C(=O)COc2ccc(S(=O)(=O)N3CCCC3)cc21 | -7.5% | 0.0% | 0.0% | -4.7% | 29.7% | -1.9% | . | .
O=C(CSc1nnc(CNC(=O)c2ccccc2)o1)c1ccccc1 | -28.3% | 0.1% | -4.9% | 18.3% | 15.8% | -2.5% | . | .
O=C(NCC1(c2ccccc2)CCCC1)c1ccc(Br)cc1 | 4.6% | 7.0% | -8.2% | -2.7% | 31.7% | -4.8% | . | .
O=C1NC(=S)CN1c1ccccc1 | 26.7µM* | ? | 12.6µM* | 11.2µM* | ? | -21.2% | ? | ?
CCOc1cc(C(=O)OC(C)C(=O)Nc2ccc(NC(C)=O)cc2)ccc1OCC(=O)N1CCCCC1 (stereo not drawn) | 0.1% | -3.6% | 2.1% | -3.4% | 14.4% | -15.7% | . | .
COc1ccccc1CNC(=O)CN(C)S(=O)(=O)c1ccc(F)cc1 | -7.6% | 0.0% | -10.6% | 19.0% | -9.6% | 4.5% | . | .
CCN1C(=O)/C(=C/C=C2/Sc3ccc4ccccc4c3N2CCO)SC1=S | -8.5% | -19.5% | -17.1% | -9.0%[59 µM] | 5.0% | ? | 15.8µM* | ?
Cc1cccc(NC(=O)N2CCC(Oc3ncccc3C(=O)N3CCOCC3)C2)c1 (stereo not drawn) | . | 18.2% | . | . | . | . | . | .
Cc1ccc(C)c(N2CCN(C(=O)c3cc4ccc5cccnc5c4[nH]3)CC2)c1 | . | -15.1% | ? | -49.6%[59 µM] | -11.0% | -23.7%[57.1 µM] | . | .
Cc1cc2c(s1)c1cnn(Cc3ccccc3F)c(=O)c1n2Cc1ccccc1F | . | . | 2.7% | . | . | . | . | .
SMILES | PLK1 PBD inh | ALOX12 inh | JMJD2A Tudor | G9a block | HP1b chromo inh | BAZ2B inh | TbPYK confirm | TbPYK orthogonal
CCOC(=O)Cn1c(=NC(=O)CC)sc2c(C)cc(C)cc21 | -0.1% | -3.6% | -5.6% | 9.5% | 12.2% | -0.1% | . | .
O=C(/C=C\Nc1cccc(F)c1)c1cccs1 | -22.1% | 1.5% | -0.7%[11.4 µM] | -6.6%[59 µM] | 85.4% | 16.0% | . | .
O=C1c2cccc3cccc(c23)C(=O)C1(O)O | ? | ? | 44.7µM* | . | -23.6% | . | 6.31µM* | 5.01µM*
CCOC(=O)c1ccc2c(c1)C1C=CCC1C(C(=O)OCC)N2 (stereo not drawn) | -17.3% | ? | ? | 11.2µM* | -7.1% | 44.7µM* | -26.7% | -16.2%
Cc1ccc2sc(NNC(=O)C3COc4ccccc4O3)nc2c1C (stereo not drawn) | -6.2% | ? | ? | 31.6µM* | -8.3% | ? | ? | ?
C=Cc1ccc2c(c1)N(C)C(=C)S2 | ? | ? | ? | 8.91µM* | -6.2% | -26.4% | 11.2µM* | 3.98µM*
COc1ccc(-c2nnc(SCCC(=O)O)n2-c2ccccc2)cc1 | -2.3% | ? | 39.8µM* | ? | 40.7% | -13.8% | 7.94µM* | 5.01µM*
COc1cccc(CNC(=O)[C@@H]2C[C@@H](O)CN2C2CCN(C(=O)c3cc(F)cc(F)c3)CC2)c1 | . | 33.8% | . | . | . | . | . | .
COc1cc(/C=C2\C(=O)ON=C2c2ccccc2)cc(OC)c1OC | 7.52µM* | ? | -22.5% | ? | 20.8% | ? | ? | ?
O=C(OCCOc1ccc(Br)cc1)c1ccc(Cl)nc1 | 0.8% | -2.6% | 152.2% | 222.2% | 213.5% | 220.1% | . | .
NC(=O)c1c(N)sc2c1CCCCC2 | ? | -7.0% | ? | 8.91µM* | 17.8µM* | 4.9% | ? | ?
N=c1oc2cc(O)ccc2cc1C(=O)Nc1ccc(F)cc1 | -0.9% | -2.0% | 17.8% | 8.2% | 50.1% | 3.0% | . | .
Cc1cccc(C(=O)NC2CC(C)(C)NC(C)(C)C2)c1 | 3.8% | -2.4% | -4.0% | -12.5%[59 µM] | 6.4% | -6.2% | . | .

Screens: PubChem BioAssay, National Center for Advancing Translational Sciences (NCATS)
